{
  "source": "the supplement of paper PMC8728848",
  "assay_in_all_cases": "glycan array binding signal (z-score within array); higher = stronger binding",
  "conditions_in_all_cases": "glycan notation: IUPAC condensed, linker removed",
  "key": {"[1]": {"biological_target": "Fuc(a1-2)Gal(b1-3)GalNAc", "in_short": "(§1)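 The binding signal is a Z-score computed within each array and averaged over linkers. Arrays of the same protein sequence at different concentrations or buffers were also averaged together. Data originate from 3228 arrays in the Consortium for Functional Glycomics database, kept only where the protein sequence was available.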"}, "[2]": {"biological_target": "Fuc(a1-2)Gal(b1-3)GlcNAc(b1-2)Man(a1-3)[Fuc(a1-2)Gal(b1-3)GlcNAc(b1-2)Man(a1-6)]Man(b1-4)GlcNAc(b1-4)GlcNAc", "in_short": "as §1"}, "[3]": {"biological_target": "Fuc(a1-2)Gal(b1-3)GlcNAc(b1-2)Man(a1-3)[Fuc(a1-2)Gal(b1-3)GlcNAc(b1-2)Man(a1-6)]Man(b1-4)GlcNAc(b1-4)[Fuc(a1-6)]GlcNAc", "in_short": "as §1"}, "[4]": {"biological_target": "Fuc(a1-2)Gal(b1-3)[Fuc(a1-4)]GlcNAc(b1-2)Man(a1-3)[Fuc(a1-2)Gal(b1-3)[Fuc(a1-4)]GlcNAc(b1-2)Man(a1-6)]Man(b1-4)GlcNAc(b1-4)GlcNAc", "in_short": "as §1"}, "[5]": {"biological_target": "Fuc(a1-2)Gal(b1-4)Fuc(a1-3)]GlcNAc(b1-2)Man(a1-3)[Fuc(a1-2)Gal(b1-4)[Fuc(a1-3)]GlcNAc(b1-2)Man(a1-6)]Man(b1-4)GlcNAc(b1-4)GlcNAc", "in_short": "as §1"}, "[6]": {"biological_target": "Fuc(a1-2)Gal(b1-4)[Fuc(a1-3)]GlcNAc(b1-3)GalNAc", "in_short": "as §1"}, "[7]": {"biological_target": "Fuc(a1-2)[GalNAc(a1-3)]Gal(b1-3)GalNAc(b1-3)Gal(a1-4)Gal(b1-4)Glc", "in_short": "as §1"}, "[8]": {"biological_target": "Fuc(a1-2)[GalNAc(a1-3)]Gal(b1-4)GlcNAc(b1-3)GalNAc", "in_short": "as §1"}, "[9]": {"biological_target": "Fuc(a1-2)[GalNAc(a1-3)]Gal(b1-4)[Fuc(a1-3)]GlcNAc", "in_short": "as §1"}, "[10]": {"biological_target": "Fuc(a1-3)[Gal3S(b1-4)]GlcNAc6S", "in_short": "as §1"}, "[11]": {"biological_target": "Fuc(a1-3)[GalNAc(b1-4)]GlcNAc", "in_short": "as §1"}, "[12]": {"biological_target": "Gal(a1-3)Gal(b1-4)GlcNAc(b1-2)Man", "in_short": "as §1"}, "[13]": {"biological_target": "Gal(a1-3)Gal(b1-4)GlcNAc(b1-6)GalNAc", "in_short": "as §1"}, "[14]": {"biological_target": "Gal(a1-3)[Gal(a1-4)]Gal(b1-4)GlcNAc", "in_short": "as §1"}, "[15]": {"biological_target": "Gal(a1-6)Glc", "in_short": "as §1"}, "[16]": {"biological_target": "Gal(b1-3)GalNAc(b1-4)[Neu5Ac(a2-3)]Gal(b1-4)Glc", "in_short": "as §1"}, "[17]": {"biological_target": "Gal(b1-3)GlcNAc(b1-3)Gal(b1-4)GlcNAc(b1-2)[Gal(b1-3)GlcNAc(b1-3)Gal(b1-4)GlcNAc(b1-6)]Man(a1-6)[Gal(b1-3)GlcNAc(b1-3)Gal(b1-4)GlcNAc(b1-2)Man(a1-3)]Man(b1-4)GlcNAc(b1-4)[Fuc(a1-6)]GlcNAc", "in_short": "as §1"}, "[18]": {"biological_target": "Gal(b1-3)GlcNAc(b1-3)GalNAc", "in_short": "as §1"}, "[19]": {"biological_target": "Gal(b1-3)[Fuc(a1-4)]GlcNAc(b1-3)Gal(b1-4)GlcNAc", "in_short": "as §1"}, "[20]": {"biological_target": "Gal(b1-4)GlcNAc(b1-2)Man(a1-3)[Gal(b1-4)GlcNAc(b1-2)Man(a1-6)]Man(b1-4)GlcNAc(b1-4)GlcNAc", "in_short": "as §1"}, "[21]": {"biological_target": "Gal(b1-4)GlcNAc(b1-2)Man(a1-3)[GlcNAc(b1-2)Man(a1-6)]Man(b1-4)GlcNAc(b1-4)GlcNAc", "in_short": "as §1"}, "[22]": {"biological_target": "Gal(b1-4)GlcNAc(b1-2)Man(a1-3)[GlcNAc(b1-4)][Gal(b1-4)GlcNAc(b1-2)Man(a1-6)]Man(b1-4)GlcNAc(b1-4)GlcNAc", "in_short": "as §1"}, "[23]": {"biological_target": "Gal(b1-4)GlcNAc(b1-2)[Gal(b1-4)GlcNAc(b1-4)]Man(a1-3)[GlcNAc(b1-4)][Gal(b1-4)GlcNAc(b1-2)[Gal(b1-4)GlcNAc(b1-6)]Man(a1-6)]Man(b1-4)GlcNAc(b1-4)[Fuc(a1-6)]GlcNAc", "in_short": "as §1"}, "[24]": {"biological_target": "Gal(b1-4)GlcNAc(b1-3)Gal(b1-4)GlcNAc(b1-2)[Gal(b1-4)GlcNAc(b1-3)Gal(b1-4)GlcNAc(b1-6)]Man(a1-6)[Gal(b1-4)GlcNAc(b1-3)Gal(b1-4)GlcNAc(b1-2)Man(a1-3)]Man(b1-4)GlcNAc(b1-4)GlcNAc", "in_short": "as §1"}, "[25]": {"biological_target": "Gal(b1-4)GlcNAc(b1-3)Gal(b1-4)GlcNAc(b1-2)[Gal(b1-4)GlcNAc(b1-3)Gal(b1-4)GlcNAc(b1-6)]Man(a1-6)[Gal(b1-4)GlcNAc(b1-3)Gal(b1-4)GlcNAc(b1-2)Man(a1-3)]Man(b1-4)GlcNAc(b1-4)[Fuc(a1-6)]GlcNAc", "in_short": "as §1"}, "[26]": {"biological_target": "Gal(b1-4)GlcNAc(b1-3)Gal(b1-4)GlcNAc(b1-3)Gal(b1-4)GlcNAc(b1-3)Gal(b1-4)GlcNAc(b1-2)Man(a1-3)[Gal(b1-4)GlcNAc(b1-3)Gal(b1-4)GlcNAc(b1-3)Gal(b1-4)GlcNAc(b1-3)Gal(b1-4)GlcNAc(b1-2)Man(a1-6)]Man(b1-4)GlcNAc(b1-4)[Fuc(a1-6)]GlcNAc", "in_short": "as §1"}, "[27]": {"biological_target": "Gal(b1-4)GlcNAc(b1-3)Gal(b1-4)GlcNAc(b1-3)Gal(b1-4)GlcNAc(b1-3)Gal(b1-4)GlcNAc(b1-3)Gal(b1-4)GlcNAc(b1-2)Man(a1-3)[Gal(b1-4)GlcNAc(b1-3)Gal(b1-4)GlcNAc(b1-3)Gal(b1-4)GlcNAc(b1-3)Gal(b1-4)GlcNAc(b1-3)Gal(b1-4)GlcNAc(b1-2)Man(a1-6)]Man(b1-4)GlcNAc(b1-4)GlcNAc", "in_short": "as §1"}},
  "note": "This excerpt belongs to a sample that is enriched for the strongest signals.",
  "data": [
    {"binder": "LlpA1 (Pseudomonas fluorescens), Q4KHC3 (protein) MGSSHHHHHHSSGLVPRGSHMAWIRYDFTDNGSSVLPARYYMAPNQYLQSPNKRFKLLFQADGNLALYDGAQLAWVADQNTPFTNVSKGNKKDPMMVFMNYGFVLDDPLRGRIWSTTPSDPTMGSREDASLRAFTQVQDDGNIVTVDTIPHWYAPNGRVFTPAVGAAMIIGGTTELVPGQFYSAGEHSLVFQGDGNLVVYGPNSSVIWATYTQNKGGVRCVMQEDGNLVIYAANNGVVWQSGTGGHPGATIRLQANGSFTIVTERPVWARFGYTPTIKPPRVFYPDHKWKTGSYTWNNVF", "values": [
      {"measurement": "glycan array binding signal (z-score)", "setting": "[1]", "result": -0.757},
      {"measurement": "glycan array binding signal (z-score)", "setting": "[2]", "result": 3.75},
      {"measurement": "glycan array binding signal (z-score)", "setting": "[3]", "result": -0.133},
      {"measurement": "glycan array binding signal (z-score)", "setting": "[4]", "result": 3.21},
      {"measurement": "glycan array binding signal (z-score)", "setting": "[5]", "result": 3.1},
      {"measurement": "glycan array binding signal (z-score)", "setting": "[6]", "result": 2.56},
      {"measurement": "glycan array binding signal (z-score)", "setting": "[7]", "result": 0.171},
      {"measurement": "glycan array binding signal (z-score)", "setting": "[8]", "result": -0.468},
      {"measurement": "glycan array binding signal (z-score)", "setting": "[9]", "result": 0.114},
      {"measurement": "glycan array binding signal (z-score)", "setting": "[10]", "result": -0.653},
      {"measurement": "glycan array binding signal (z-score)", "setting": "[11]", "result": -0.611},
      {"measurement": "glycan array binding signal (z-score)", "setting": "[12]", "result": -0.521},
      {"measurement": "glycan array binding signal (z-score)", "setting": "[13]", "result": 0.065},
      {"measurement": "glycan array binding signal (z-score)", "setting": "[14]", "result": 2.71},
      {"measurement": "glycan array binding signal (z-score)", "setting": "[15]", "result": 0.047},
      {"measurement": "glycan array binding signal (z-score)", "setting": "[16]", "result": -0.058},
      {"measurement": "glycan array binding signal (z-score)", "setting": "[17]", "result": 0.631},
      {"measurement": "glycan array binding signal (z-score)", "setting": "[18]", "result": -0.529},
      {"measurement": "glycan array binding signal (z-score)", "setting": "[19]", "result": -0.53},
      {"measurement": "glycan array binding signal (z-score)", "setting": "[20]", "result": -0.071},
      {"measurement": "glycan array binding signal (z-score)", "setting": "[21]", "result": 0.504},
      {"measurement": "glycan array binding signal (z-score)", "setting": "[22]", "result": -0.797},
      {"measurement": "glycan array binding signal (z-score)", "setting": "[23]", "result": 2.29},
      {"measurement": "glycan array binding signal (z-score)", "setting": "[24]", "result": 2.3},
      {"measurement": "glycan array binding signal (z-score)", "setting": "[25]", "result": 1.19},
      {"measurement": "glycan array binding signal (z-score)", "setting": "[26]", "result": 1.12},
      {"measurement": "glycan array binding signal (z-score)", "setting": "[27]", "result": 2.15}
    ]}
  ]
}
